Holding throughout (assay): NCI-60 one-dose screen, 48 h (100 = growth as untreated, 0 = no growth, -100 = all killed)
In experiment [1] the test system is NCI-H23 lung. The following applies: 10 µM unless noted.
Experiment [2] has as its system NCI-H226 lung. The settings on record: 10 µM unless noted.
Experiment [3] concerns NCI-H322M lung. The settings on record: 10 µM unless noted.
For experiment [4], the system named is HOP-62 NSCLC. The following applies: 10 µM unless noted.
In experiment [5] the test system is NCI-H460 lung. The following applies: 10 µM unless noted.
Experiment [6] relates to HOP-92 NSCLC. The settings on record: 10 µM unless noted.
In experiment [7] the test system is NCI-H522 lung. The settings on record: 10 µM unless noted.
For experiment [8], the system named is A549/ATCC NSCLC. The following applies: 10 µM unless noted.
Experiment [9] deals with 786-0 renal. The settings on record: 10 µM unless noted.
The test system of experiment [10] is COLO 205 colon. The following applies: 10 µM unless noted.
In experiment [11] the test system is DU-145 prostate. The settings on record: 10 µM unless noted.
Experiment [12] has as its system K-562 leukemia. The following applies: 10 µM unless noted.
In experiment [13] the test system is MALME-3M melanoma. The following applies: 10 µM unless noted.
In experiment [14] the test system is MDA-MB-231 breast. The following applies: 10 µM unless noted.
Experiment [15] has as its system RXF 393 renal. The following applies: 10 µM unless noted.
Experiment [16] has as its system SF-268 CNS. The following applies: 10 µM unless noted.
Experiment [17] has as its system SF-295 CNS. The following applies: 10 µM unless noted.
Experiment [18] has as its system SF-539 CNS. The settings on record: 10 µM unless noted.
Experiment [19] relates to UACC-257 melanoma. The following applies: 10 µM.
The test system of experiment [20] is M14 melanoma. The settings on record: 10 µM unless noted.

Each structure is given as a SMILES string. This is part of a sample that, as a whole, favours compounds with a hit. Of some 83,000 tested, about 20% had one in any assay.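 Activity criterion: percent growth below 10, measured after cells in 96-well plates were exposed to a single compound concentration for 48 hours.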 Unmarked numbers belong to inactive results. The source made the active and inactive calls.

Consider `O=C1N=C(c2c(-c3[nH]c(=O)c4ccc(Br)cc4c3O)c(O)c3ccccc3c2O)C(=O)c2cc(Br)ccc21`, for which the growth in experiment [1] was -43% (active); in experiment [2] it was -30.4% (active); in experiment [3], -3.29% (active); in experiment [4], -52.9% (active); in experiment [5], -80.9% (active); in [6] it was -13.2% (active). Also, the growth in experiment [7] is -31.4% (active); in [8], -32.2% (active); in experiment [9], -63.2% (active); in experiment [10], 73.1%; in [11], -38.2% (active); in [12], 14.3%. Also, the growth in experiment [13] was -74.3% (active); in [14] it was -8.73% (active); in [15], -76.1% (active); in experiment [16], -41.4% (active); in [17] it was 17.2%; in experiment [18], -57.7% (active). The growth in experiment [19] is -51.6% (active); in experiment [20] it was -31.9% (active).

In the case of `COc1ccc(C(=O)/C=C/c2cc(C(=O)c3cc(OC)c(OC)c(OC)c3)ccc2OC)cc1`, the growth in [1] is 72.9%; in [2], 90.7%; in [3], 91.5%; in experiment [4], 100%; in experiment [5], 88.6%; in experiment [6], 70.5%. Besides, the growth is -0.114% (active) in experiment [7]; 85.3% in experiment [8]; 89.4% in experiment [9]; 75.9% in experiment [10]; 79.3% in experiment [11]; 12.8% in experiment [12]. For the same compound, the growth is 77.9% in [13]; 51.8% in experiment [14]; 73% in [15]; 59.2% in experiment [16]; 98.1% in experiment [17]; 55% in experiment [18]. Besides, the growth in experiment [19] is 68%; in [20], 64.7%.

Consider `COc1cc(C2C=C(C)N=C3SC=C(C)N32)cc(OC)c1OC` (stereo not given), for which the growth in experiment [1] is -27.7% (active); in experiment [2], 2.75% (active); in experiment [3] it was 13.6%; in [4] it was -62.1% (active); in experiment [5] it was -39% (active); in experiment [6] it was -32.4% (active). In addition, the growth is -87.1% (active) in experiment [7]; -19.2% (active) in experiment [8]; -69% (active) in experiment [9]; -75.9% (active) in experiment [10]; -26.7% (active) in experiment [11]; 2.16% (active) in experiment [12]. The growth was -54% (active) in experiment [13]; -23.5% (active) in experiment [14]; -89.7% (active) in experiment [15]; -16.9% (active) in [16]; -1.7% (active) in experiment [17]; -40.4% (active) in [18]. Further, the results for the growth in experiment [19] and in experiment [20] were -38.9% (active) and -52.5% (active), respectively.

In the case of `CC[C@]1(O)C[C@@H]2CN(Cc3c([nH]c4ccccc34)[C@@](C(=O)OC)(c3cc4c(cc3OC)N(C)[C@H]3[C@@](O)(C(=O)OC)[C@H](OC(C)=O)[C@]5(CC)[C@@H]6C[C@@H]6CN6CC[C@]43[C@@H]65)C2)C1`, the growth in experiment [1] is 25.7%; in [2], 50.2%; in experiment [3], 44.7%; in experiment [4] it was 38.8%; in [5], 6.73% (active); in experiment [6] it was -12% (active). In addition, the growth in [7] is -20.3% (active); in [8] it was 22.2%; in [9], 21.4%; in experiment [10], -49.5% (active); in experiment [11], 7.39% (active); in experiment [12] it was 11.8%. The growth was 38% in experiment [13]; 0.275% (active) in experiment [14]; 15.2% in [15]; 28.1% in [16]; -13.9% (active) in experiment [17]; -0.324% (active) in experiment [18]. In addition, the growth in experiment [19] was 71.7%; in experiment [20], -23.2% (active).

Regarding `Clc1cccc(Cl)c1Cn1c(-c2cncs2)nc2ccccc21`, the growth in experiment [1] is 71%; in [2], 88.6%; in experiment [3], 87.5%; in experiment [4], 97%; in experiment [5] it was 101%; in experiment [6] it was 71%. In addition, the growth in experiment [7] was 76.6%; in experiment [8], 73.1%; in [9] it was 87.6%; in experiment [10], 99.5%; in [11] it was 110%; in [12], 35.3%. In addition, the growth in [13] was 81%; in experiment [14], 82.5%; in [15], 95%; in experiment [16] it was 98.2%; in [17], 65.4%; in [18], 96.8%. For the same compound, the results for the growth in [19] and in experiment [20] were 76.6% and 89.5%, respectively.

As for `COC1=CC(c2ccc[nH]2)=N/C1=C\c1[nH]c(C)c(C(=O)CCCCC(=O)Oc2ccc3c(c2)CCC2C3CC[C@]3(C)[C@@H](O)CC[C@@H]23)c1C` (stereo not given in full), the growth in experiment [1] is 73.3%; in experiment [2], 61.5%; in [3], 62.9%; in experiment [4], 68.4%; in experiment [5], 29.6%; in experiment [6] it was 30.4%. The growth in experiment [7] was 12.9%; in experiment [8], 52.6%; in [9], 66.1%; in experiment [10] it was 94.6%; in [11], 30.6%; in [12], 13.6%. The growth is 80.1% in experiment [13]; 10.9% in experiment [14]; 62.4% in experiment [15]; 44.6% in experiment [16]; 80.8% in [17]; 65.9% in [18]. The growth in experiment [19] was 103%; in experiment [20] it was 60%.

Regarding `NS(=O)(=O)c1ccc(NCC(=O)Nc2ccc(-c3nc4ccccc4s3)cc2)cc1`, the growth in experiment [1] is 74.7%; in experiment [2], 83.7%; in experiment [3] it was 88%; in experiment [4], 118%; in experiment [5], 92.5%; in experiment [6], 73.5%. Further, the growth was -63.8% (active) in [7]; 92.6% in experiment [8]; 12.1% in [9]; 98.5% in [10]; 47% in [11]; 8.38% (active) in [12]. The growth in experiment [13] was 53.6%; in experiment [14], 45%; in experiment [15], 99.9%; in [16] it was 25.1%; in [17], 98.8%; in experiment [18] it was 91.4%. In addition, the growth was 97.2% in [19] and 45.6% in [20].

For the origin of these results see PubChem BioAssay (NCI).
